Measurements as given in article PMC8384837, “Expanding the binding specificity for RNA recognition by a PUF domain”.

How the values were obtained:
Test in all cases: yeast three-hybrid, YBZ-1, SC-Leu-His + 0.5 mM 3-AT, 4 days
Conditions in all cases: tags: N-Gal4 AD-HA kept; label: inside an RPR1-promoter hybrid RNA with tandem MS2 sites; ssRNA
[1] = biological target: PUM1 PUF domain R7-KGV (Homo sapiens, UniProt Q14671 828-1176, S1079K;N1080G;E1083V)
How it was run: (§1)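 Repeat regions from input (SC-Leu) and selection (SC-Leu-His + 0.5 mM 3-AT) plates were PCR-amplified and Illumina-sequenced after four days of growth. The cells were strain YBZ-1 with a LexA–MS2 coat fusion and a HIS3 reporter, co-expressing Pumilio-1 PUF domain libraries and matching RNA elements from a centromeric plasmid. The interaction score is the log change in variant frequency from input to selection, taken in log2 with a pseudocount of 1 for absent variants.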

[2] = biological target: PUM1 PUF domain R4-EHT (Homo sapiens, UniProt Q14671 828-1176, N971E;Q975T)
How it was run: as §1

[3] = biological target: PUM1 PUF domain R5-RFN (Homo sapiens, UniProt Q14671 828-1176, C1007R;R1008F;Q1011N)
How it was run: as §1

[4] = biological target: PUM1 PUF domain R5-GWY (Homo sapiens, UniProt Q14671 828-1176, C1007G;R1008W;Q1011Y)
How it was run: as §1

[5] = biological target: PUM1 PUF domain R3-TWD (Homo sapiens, UniProt Q14671 828-1176, C935T;R936W;Q939D)
How it was run: as §1

[6] = biological target: PUM1 PUF domain R3-WWS (Homo sapiens, UniProt Q14671 828-1176, C935W;R936W;Q939S)
How it was run: as §1

[7] = biological target: PUM1 PUF domain R8-WFR (Homo sapiens, UniProt Q14671 828-1176, N1122W;Y1123F;Q1126R)
How it was run: as §1

[8] = biological target: PUM1 PUF domain R1-NYV (Homo sapiens, UniProt Q14671 828-1176, S863N;R864Y;Q867V)
How it was run: as §1

[9] = biological target: PUM1 PUF domain R8-HHP (Homo sapiens, UniProt Q14671 828-1176, N1122H;Y1123H;Q1126P)
How it was run: as §1

[10] = biological target: PUM1 PUF domain R3-RSD (Homo sapiens, UniProt Q14671 828-1176, C935R;R936S;Q939D)
How it was run: as §1

PUM1 PUF domain R8-WFR, sequence (Q14671 828-1176 N1122W/Y1123F/Q1126R): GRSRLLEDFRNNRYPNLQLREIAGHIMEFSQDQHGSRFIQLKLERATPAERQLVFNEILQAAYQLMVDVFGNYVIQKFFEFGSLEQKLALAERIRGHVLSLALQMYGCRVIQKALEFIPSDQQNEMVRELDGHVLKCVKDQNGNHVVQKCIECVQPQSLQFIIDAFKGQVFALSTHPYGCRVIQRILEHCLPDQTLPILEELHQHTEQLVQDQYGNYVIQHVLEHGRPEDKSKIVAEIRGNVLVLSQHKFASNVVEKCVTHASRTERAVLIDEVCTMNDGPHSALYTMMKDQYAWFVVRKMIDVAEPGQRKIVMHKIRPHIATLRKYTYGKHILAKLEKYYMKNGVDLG
PUM1 PUF domain R5-RFN, sequence (Q14671 828-1176 C1007R/R1008F/Q1011N): as the sequence (Q14671 828-1176 N1122W/Y1123F/Q1126R) above, with C180R, R181F, Q184N, W295N, F296Y, R299Q counted along it
PUM1 PUF domain R3-WWS, sequence (Q14671 828-1176 C935W/R936W/Q939S): as the sequence (Q14671 828-1176 N1122W/Y1123F/Q1126R) above, with C108W, R109W, Q112S, W295N, F296Y, R299Q counted along it
PUM1 PUF domain R8-HHP, sequence (Q14671 828-1176 N1122H/Y1123H/Q1126P): as the sequence (Q14671 828-1176 N1122W/Y1123F/Q1126R) above, with W295H, F296H, R299P counted along it
PUM1 PUF domain R5-GWY, sequence (Q14671 828-1176 C1007G/R1008W/Q1011Y): as the sequence (Q14671 828-1176 N1122W/Y1123F/Q1126R) above, with C180G, R181W, Q184Y, W295N, F296Y, R299Q counted along it
PUM1 PUF domain R3-RSD, sequence (Q14671 828-1176 C935R/R936S/Q939D): as the sequence (Q14671 828-1176 N1122W/Y1123F/Q1126R) above, with C108R, R109S, Q112D, W295N, F296Y, R299Q counted along it
PUM1 PUF domain R3-TWD, sequence (Q14671 828-1176 C935T/R936W/Q939D): as the sequence (Q14671 828-1176 N1122W/Y1123F/Q1126R) above, with C108T, R109W, Q112D, W295N, F296Y, R299Q counted along it
PUM1 PUF domain R7-KGV, sequence (Q14671 828-1176 S1079K/N1080G/E1083V): as the sequence (Q14671 828-1176 N1122W/Y1123F/Q1126R) above, with S252K, N253G, E256V, W295N, F296Y, R299Q counted along it
PUM1 PUF domain R4-EHT, sequence (Q14671 828-1176 N971E/Q975T): as the sequence (Q14671 828-1176 N1122W/Y1123F/Q1126R) above, with N144E, Q148T, W295N, F296Y, R299Q counted along it
PUM1 PUF domain R1-NYV, sequence (Q14671 828-1176 S863N/R864Y/Q867V): as the sequence (Q14671 828-1176 N1122W/Y1123F/Q1126R) above, with S36N, R37Y, Q40V, W295N, F296Y, R299Q counted along it

“GGCUAGAACUAGUGGAUCCCCCGGCGCCCGGCGGCUCGAGCCCGGGUAAGUUUAAAUAGUCUGCAUGCCGCCGGGCGCCAUGCCUGCAGGUCGACUCUAGAAAACAUG” was tested, and the binding signal [1] was 3.27 log2 enrichment (interaction score).
For “GGCUAGAACUAGUGGAUCCCCCGGCGCCCGGCGGCUCGAGCCCGGGUAAGUGUAUAUAGUCUGCAUGCCGCCGGGCGCCAUGCCUGCAGGUCGACUCUAGAAAACAUG”, the binding signal [2] was 2.46 log2 enrichment (interaction score).
In the case of “GGCUAGAACUAGUGGAUCCCCCGGCGCCCGGCGGCUCGAGCCCGGGUAAGUGUGAAUAGUCUGCAUGCCGCCGGGCGCCAUGCCUGCAGGUCGACUCUAGAAAACAUG”, the binding signal [3] is reported as 3.16 log2 enrichment (interaction score) and the binding signal [4] is reported as 2.71 log2 enrichment (interaction score).
“GGCUAGAACUAGUGGAUCCCCCGGCGCCCGGCGGCUCGAGCCCGGGUAAGUGUUAAUAGUCUGCAUGCCGCCGGGCGCCAUGCCUGCAGGUCGACUCUAGAAAACAUG” was tested, and the binding signal [3] was 3.08 log2 enrichment (interaction score).
“GGCUAGAACUAGUGGAUCCCCCGGCGCCCGGCGGCUCGAGCCCGGGUAAGUGUAAGUAGUCUGCAUGCCGCCGGGCGCCAUGCCUGCAGGUCGACUCUAGAAAACAUG” was tested, and the binding signal [5] was 2.42 log2 enrichment (interaction score) and the binding signal [6] was 5.24 log2 enrichment (interaction score).
For “GGCUAGAACUAGUGGAUCCCCCGGCGCCCGGCGGCUCGAGCCCGGGUAAGUGUAAAUAGUCUGCAUGCCGCCGGGCGCCAUGCCUGCAGGUCGACUCUAGAAAACAUG”, the binding signal [6] was 2.73 log2 enrichment (interaction score) and the binding signal [7] was 4.29 log2 enrichment (interaction score).
For “GGCUAGAACUAGUGGAUCCCCCGGCGCCCGGCGGCUCGAGCCCGGGUAAGUGUAAAUUGUCUGCAUGCCGCCGGGCGCCAUGCCUGCAGGUCGACUCUAGAAAACAUG”, the binding signal [8] was 3.91 log2 enrichment (interaction score).
“GGCUAGAACUAGUGGAUCCCCCGGCGCCCGGCGGCUCGAGCCCGGGUAAGCGUAAAUAGUCUGCAUGCCGCCGGGCGCCAUGCCUGCAGGUCGACUCUAGAAAACAUG” was tested, and the binding signal [7] was 4.73 log2 enrichment (interaction score).
For “GGCUAGAACUAGUGGAUCCCCCGGCGCCCGGCGGCUCGAGCCCGGGUAAGGGUAAAUAGUCUGCAUGCCGCCGGGCGCCAUGCCUGCAGGUCGACUCUAGAAAACAUG”, the binding signal [9] was 2.56 log2 enrichment (interaction score).
In the case of “GGCUAGAACUAGUGGAUCCCCCGGCGCCCGGCGGCUCGAGCCCGGGUAAGUGUAAUUAGUCUGCAUGCCGCCGGGCGCCAUGCCUGCAGGUCGACUCUAGAAAACAUG”, the binding signal [10] is reported as 3.6 log2 enrichment (interaction score).
